Records with an inconclusive call do not appear. Active and inactive are the calls of the source. Unless noted, calls follow the shape of the dose curve; as a rule, active = well fitted curve in the direction sought with a large enough effect; inconclusive = small, poorly fitted or top-dose-only effect, or another doubt; inactive = no such curve, though single readings can be large; an effect the other way counts as inactive or inconclusive.
Experiments:
[1] = AP1 Signaling Pathway (AID 357; active = well fitted curve in either direction with a large enough effect, not every such curve was filed as active;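 also: ME-180 reporter cells stimulated with EGF at its EC50 level; % is scaled to controls: 0 for no effect and ±100 for the full control effect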)
Outline: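 AP-1-bla ME-180 cells, Opti-MEM + 0.5% dialyzed FBS, plated overnight 37 °C. Cpd titration + EC50 EGF, 5 h 37 °C. CCF4 2.5 h RT; ex 405, em 460/530 ratio → %activity, AC50.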

[2] = NFAT Signaling Pathway (AID 444; active = well fitted curve in either direction with a large enough effect, not every such curve was filed as active;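 also: carbachol stimulus at about its EC50 of 1 µM final; % is scaled to controls: 0 for no effect and ±100 for the full control effect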); settings: Jurkat NFAT-bla M1, carbachol, beta-lactamase ratio, 5 h; at 17.2 µM (top of the series) unless noted
Outline: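 Jurkat cells carrying an NFAT-driven β-lactamase reporter and co-transfected muscarinic M1 receptor were treated with compound plus carbachol (1 uM final, an EC50 level) for 5 h at 37 °C. CCF4 loading followed for 1 h at RT; 460/530 nm ratio gave %activity.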

[3] = Stat Signaling Pathway (AID 446; active = well fitted curve in either direction with a large enough effect, not every such curve was filed as active;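 also: ME-180 cervical cancer cells given 40 pM IL-6 alongside compound; SIE-controlled beta-lactamase reporter measured as 460/530 nm FRET emission ratio; % is scaled to controls: 0 for no effect and ±100 for the full control effect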)
Outline: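 Reporter line: ME-180 cervical carcinoma, SIE-beta-lactamase. Treatment: compound with 40 pM IL-6, 5 hrs, 37 C, in low-serum OPTI-MEM with 10 mM HEPES pH 7.3. Detection: 460/530 nm fluorescence.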

[4] = molecular target: Glucocorticoid receptor (Homo sapiens) (UniProt P04150); assay: GR-GFP Redistribution (AID 450;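 active = compounds whose dose series gives a full or clear partial fitted curve of increased nuclear translocation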; also: potency is read from the fitted curve at half-maximal effect); settings: U2OS GR-GFP nuclear translocation, laser cytometry, 2 h
Sequence of Glucocorticoid receptor (Homo sapiens) (P04150 whole entry, looked up, the tested form may be a part): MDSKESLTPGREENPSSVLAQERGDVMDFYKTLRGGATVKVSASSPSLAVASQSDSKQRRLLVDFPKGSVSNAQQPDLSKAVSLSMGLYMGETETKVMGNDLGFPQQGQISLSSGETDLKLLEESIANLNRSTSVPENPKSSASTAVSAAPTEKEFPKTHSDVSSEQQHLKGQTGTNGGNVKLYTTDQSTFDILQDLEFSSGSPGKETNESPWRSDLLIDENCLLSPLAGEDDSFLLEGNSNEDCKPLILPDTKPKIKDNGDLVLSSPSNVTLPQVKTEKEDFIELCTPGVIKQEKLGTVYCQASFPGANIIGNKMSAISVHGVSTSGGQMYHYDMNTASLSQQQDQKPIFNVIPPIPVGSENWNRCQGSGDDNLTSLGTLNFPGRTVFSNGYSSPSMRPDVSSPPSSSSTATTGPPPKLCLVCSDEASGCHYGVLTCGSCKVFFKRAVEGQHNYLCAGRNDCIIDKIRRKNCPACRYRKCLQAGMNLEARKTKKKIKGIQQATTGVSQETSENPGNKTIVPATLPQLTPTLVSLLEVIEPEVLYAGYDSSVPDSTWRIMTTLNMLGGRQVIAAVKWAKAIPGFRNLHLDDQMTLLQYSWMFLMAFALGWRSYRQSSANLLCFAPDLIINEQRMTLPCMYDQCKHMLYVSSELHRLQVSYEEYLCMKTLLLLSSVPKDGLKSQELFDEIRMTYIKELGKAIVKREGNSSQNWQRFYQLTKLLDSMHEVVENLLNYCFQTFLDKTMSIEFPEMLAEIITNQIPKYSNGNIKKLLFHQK

[5] = molecular target: Glucocorticoid receptor (Homo sapiens) (UniProt P04150); assay: GR-EFC Redistribution (AID 451; calls by dose curve; also: potency is read from the fitted curve at half-maximal effect); settings: CHO-K1 GR-EFC translocation, beta-gal luminescence, 2 h
Outline: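 CHO-K1 cells stably expressing nuclear-localized β-gal enzyme acceptor and GR fused C-terminally to the enzyme donor fragment; ligand-driven nuclear translocation restores β-gal by complementation. Compounds titrated up to 46 uM final, 2 h at 37 °C; luminescence read.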

[6] = molecular target: Mitogen-activated protein kinase 10 (Mus musculus) (UniProt Q61831); assay: JNK3 AlphaScreen Assay (AID 530; active = well fitted curve in either direction with a large enough effect, not every such curve was filed as active;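 also: kinase came from lysate of stimulated human HepG2 cells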; also: potency is read from the fitted curve at half-maximal effect;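 as to activity change, negative = inhibition: signal reports phosphorylation of biotinylated GST-cJun 1-79 at Ser73 with 10 µM ATP; % is scaled to controls: 0 for no effect and ±100 for the full control effect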)
Outline: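 Inhibitors reduce antibody binding to phosphorylated biotin-cJun, lowering AlphaScreen luminescence. Lysates from HepG2 cells pre-activated by IL-1beta plus TNF-alpha supplied JNK3; compounds were titrated.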

[7] = molecular target: 3',5'-cyclic-AMP phosphodiesterase 4B (Homo sapiens) (UniProt Q07343); assay: qHTS Assay for Inhibitors of PDE-IV (AID 607; active = well fitted activation curve with a large enough effect in the main read-out, with a control signal flat, not every such curve was filed as active; also: % of control where 0% means no effect)
Sequence of 3',5'-cyclic-AMP phosphodiesterase 4B (Homo sapiens) (Q07343 whole entry, looked up): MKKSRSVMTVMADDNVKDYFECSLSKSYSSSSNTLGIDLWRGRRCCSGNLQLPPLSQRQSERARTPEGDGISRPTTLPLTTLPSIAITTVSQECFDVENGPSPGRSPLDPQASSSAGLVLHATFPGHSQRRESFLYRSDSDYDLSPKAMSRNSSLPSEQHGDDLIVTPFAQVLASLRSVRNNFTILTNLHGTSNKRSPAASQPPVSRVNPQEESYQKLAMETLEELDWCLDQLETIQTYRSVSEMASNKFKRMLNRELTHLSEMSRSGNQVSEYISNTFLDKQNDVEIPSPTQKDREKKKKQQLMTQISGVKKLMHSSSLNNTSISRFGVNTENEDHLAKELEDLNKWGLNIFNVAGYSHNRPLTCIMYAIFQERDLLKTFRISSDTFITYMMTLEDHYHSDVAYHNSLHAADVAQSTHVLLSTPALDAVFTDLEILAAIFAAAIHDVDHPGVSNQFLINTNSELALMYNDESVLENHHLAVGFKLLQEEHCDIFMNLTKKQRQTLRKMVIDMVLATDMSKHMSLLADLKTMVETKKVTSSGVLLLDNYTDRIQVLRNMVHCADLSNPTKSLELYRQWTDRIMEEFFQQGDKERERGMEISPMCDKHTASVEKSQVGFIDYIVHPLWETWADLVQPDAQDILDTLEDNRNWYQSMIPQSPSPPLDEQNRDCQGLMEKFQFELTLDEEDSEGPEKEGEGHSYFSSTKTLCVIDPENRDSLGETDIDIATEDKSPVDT
Outline: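 Cell-based read-out of cAMP via a modified cyclic nucleotide-gated channel and membrane potential dye (535/590 nm) in HEK293 cells expressing PDE4 endogenously. Compounds tested up to 22.9 uM final; 100 uM RO 20-1724 reference.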

[8] = qHTS Assay for Lipid Storage Modulators (AID 1519; calls by dose curve); settings: Drosophila S3 cells, BODIPY lipid droplet/cell ratio, laser cytometry, cells loaded with oleic acid; for activity change, negative = inhibition: at 25.7 µM (top of the series)
Outline: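 Cells seeded at 5,000 per well were treated with compounds over a concentration series and loaded with oleic acid (400 uM, as added). Lipid droplet fluorescence (488 nm excitation, 500-530 nm channel) was read by laser-scanning cytometry and normalized to 20 uM Triacsin C.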

[9] = S16 Schwann cell viability assay (CellTiter-Glo assay) (AID 624031);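 also: cellular ATP luminescence as a viability measure; plate controls were DMSO-treated cells for no effect and cell-free wells for full effect; nearly all actives have a fitted effect of over 70% in size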
Outline: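 Luminescent ATP read-out (CellTiter-Glo) after 24 h compound exposure of native S16 rat Schwann cells at 37 °C. Signals were normalized between cell-free wells and DMSO-treated cells, set as 0% activity.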

AS120 = assay: qHTS profiling for inhibitors of Plasmodium falciparum proliferation (AID 504749);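 also: 0% = DMSO vehicle and full inhibition = artemisinin control; nearly all actives have a fitted effect of over 60% in size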; settings: P. falciparum in erythrocytes, SYBR Green DNA, 72 h; series mostly up to 12.8 µM
Outline: (§1)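 Parasite proliferation within erythrocytes, 72 h exposure. Endpoint: SYBR Green I fluorescence after overnight lysis at room temperature. Controls: 0.29 uM artemisinin, DMSO.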

CP238 = assay: as above; settings: P. falciparum in erythrocytes, SYBR Green DNA, 72 h; series mostly up to 12.8 µM
Outline: as §1

CP252 = assay: as above; settings: P. falciparum in erythrocytes, SYBR Green DNA, 72 h; series mostly up to 12.8 µM
Outline: as §1

FAB9 = assay: as above; settings: P. falciparum in erythrocytes, SYBR Green DNA, 72 h; series mostly up to 12.8 µM
Outline: as §1

JCK = assay: as above; settings: P. falciparum in erythrocytes, SYBR Green DNA, 72 h; series mostly up to 12.8 µM
Outline: as §1

PAD = assay: as above; settings: P. falciparum in erythrocytes, SYBR Green DNA, 72 h; series mostly up to 12.8 µM
Outline: as §1

[10] = molecular target: Ubiquitin carboxyl-terminal hydrolase 1 (Homo sapiens) (UniProt O94782); assay: Inhibitors of USP1/UAF1: Pilot qHTS (AID 504865);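 also: rhodamine fluorescence freed from ubiquitin-rhodamine substrate followed over time; top concentration of the series differs between compounds; % is scaled to controls: 0 for no effect and ±100 for the full control effect; nearly all actives have a fitted effect of over 35% in size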
Sequence of Ubiquitin carboxyl-terminal hydrolase 1 (Homo sapiens) (O94782 whole entry, looked up): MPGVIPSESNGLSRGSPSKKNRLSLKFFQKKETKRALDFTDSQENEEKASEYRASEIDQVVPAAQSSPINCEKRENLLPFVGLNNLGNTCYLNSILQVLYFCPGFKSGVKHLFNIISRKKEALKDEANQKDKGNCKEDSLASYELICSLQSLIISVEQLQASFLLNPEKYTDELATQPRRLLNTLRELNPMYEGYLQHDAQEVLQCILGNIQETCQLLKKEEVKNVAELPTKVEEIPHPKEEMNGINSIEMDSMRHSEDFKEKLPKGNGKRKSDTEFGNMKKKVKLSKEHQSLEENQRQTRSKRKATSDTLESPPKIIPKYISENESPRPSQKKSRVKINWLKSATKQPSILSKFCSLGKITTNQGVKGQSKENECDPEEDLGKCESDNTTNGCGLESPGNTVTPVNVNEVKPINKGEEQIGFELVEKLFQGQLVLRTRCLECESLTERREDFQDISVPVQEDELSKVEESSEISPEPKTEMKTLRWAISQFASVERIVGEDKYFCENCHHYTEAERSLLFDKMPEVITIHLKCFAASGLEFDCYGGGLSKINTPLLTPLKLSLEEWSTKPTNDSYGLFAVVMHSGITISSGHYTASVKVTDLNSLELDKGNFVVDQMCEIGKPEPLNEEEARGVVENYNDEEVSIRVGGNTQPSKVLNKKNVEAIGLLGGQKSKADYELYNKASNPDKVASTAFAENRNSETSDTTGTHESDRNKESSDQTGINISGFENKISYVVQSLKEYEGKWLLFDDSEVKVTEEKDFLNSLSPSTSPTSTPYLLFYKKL
Outline: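 In 50mM HEPES pH 7.8 containing 0.5mM EDTA, 1mM TCEP, 0.1 mg/ml BSA and 0.01% Tween-20, 1nM USP1/UAF1 is exposed to compound for 15 min, then Ub-Rho (150nM final) is added and fluorescence is read over time.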

[11] = qHTS profiling for inhibitors of Plasmodium falciparum proliferation (AID 504749);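 also: 0% = DMSO vehicle and full inhibition = artemisinin control; nearly all actives have a fitted effect of over 60% in size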; settings: P. falciparum in erythrocytes, SYBR Green DNA, 72 h, at 12.8 µM (top of the series)
Outline: as §1

C2A = assay: as above; settings: P. falciparum in erythrocytes, SYBR Green DNA, 72 h; series mostly up to 12.8 µM
Outline: as §1

CP237 = assay: as above; settings: P. falciparum in erythrocytes, SYBR Green DNA, 72 h; series mostly up to 12.8 µM
Outline: as §1

HB3 = assay: as above; settings: P. falciparum in erythrocytes, SYBR Green DNA, 72 h; series mostly up to 12.8 µM
Outline: as §1

[12] = measured here: cell count channel max response
[13] = measured here: lipid channel max response

C=C1c2c(Cl)ccc(O)c2C(O)=C2C(=O)[C@@]3(O)C(O)=C(C(N)=O)C(=O)[C@@H](N(C)C)[C@@H]3[C@@H](O)[C@H]12
-8.74%: max response [8, 13]
inactive: outcome [1] | activity change, negative = inhibition [2] -26.3% | outcome [3] | Potency [4] > 20.6 µM | Potency [5] > 20.6 µM | Potency [6] | outcome [7] | activity change, negative = inhibition [8] 1.11% | outcome [9] | Potency (AS120) | Potency (CP238) | Potency (CP252) | Potency (FAB9) | Potency (JCK) | Potency (PAD)
-8.18%: max response [8, 12]

CC(=O)OCC(=O)[C@@]12OC(C)(C)O[C@@H]1C[C@H]1[C@H]3C[C@H](F)C4=CC(=O)C=C[C@@]4(C)[C@]3(F)[C@H](O)C[C@@]12C
-17.4%: max response [8, 13]
active: Potency [4] 0.00175 µM | Potency [5] 0.0128 µM
-13.1%: max response [8, 12]
inactive: outcome [1] | activity change, negative = inhibition [2] -1.01% | outcome [3] | Potency [6] | outcome [7] | activity change, negative = inhibition [8] -1.78% | Potency [10] | outcome [9] | activity, negative = inhibition ([11]; parasite line A) -6.81% | activity, negative = inhibition ([11]; parasite line B) -12% | Potency (AS120) | Potency (C2A) | Potency (CP237) | Potency (CP238) | Potency (CP252) | Potency (FAB9) | Potency (HB3) | Potency (JCK) | Potency (PAD)

O=c1cc(-c2ccc(O)cc2)oc2c([C@H]3O[C@@H](CO)[C@@H](O)[C@@H](O)[C@@H]3O)c(O)cc(O)c12
inactive: outcome [1] | activity change, negative = inhibition [2] 2.91% | outcome [3] | Potency [4] > 20.6 µM | Potency [5] > 20.6 µM | Potency [6] | outcome [7] | activity change, negative = inhibition [8] -1.45% | Potency [10]
1.02%: max response [8, 13]
-1.3%: max response [8, 12]

NC[C@@H]1O[C@H](O[C@H]2[C@H](O)[C@H](O[C@@H]3O[C@H](CO)[C@@H](O)[C@H](N)[C@@H]3O)[C@@H](N)C[C@H]2N)[C@@H](O)[C@H](O)[C@@H]1O
-1.61%: max response [8, 12]
inactive: outcome [1] | activity change, negative = inhibition [2] -3.83% | outcome [3] | Potency [4] > 20.6 µM | Potency [5] > 20.6 µM | Potency [6] | outcome [7] | activity change, negative = inhibition [8] -4.16% | outcome [9] | activity, negative = inhibition ([11]; parasite line A) 3.46% | activity, negative = inhibition ([11]; parasite line B) 7.68% | Potency (AS120) | Potency (C2A) | Potency (CP237) | Potency (CP238) | Potency (CP252) | Potency (FAB9) | Potency (HB3) | Potency (JCK) | Potency (PAD)
-7%: max response [8, 13]

CCCC(=O)Nc1ccc(OC[C@@H](O)CNC(C)C)c(C(C)=O)c1
inactive: outcome [1] | activity change, negative = inhibition [2] -10.7% | outcome [3] | Potency [4] > 20.6 µM | Potency [5] > 20.6 µM | Potency [6] | outcome [7] | activity change, negative = inhibition [8] -2.69% | Potency [10] | outcome [9]
-3.96%: max response [8, 13]
-0.4%: max response [8, 12]

c1ccc(CNc2ncnc3nc[nH]c23)cc1
inactive: outcome [1] | activity change, negative = inhibition [2] 7.66% | outcome [3] | Potency [4] > 20.6 µM | Potency [5] > 20.6 µM | Potency [6] | outcome [7] | activity change, negative = inhibition [8] -0.17% | Potency [10]
-13.8%: max response [8, 12]
-12.9%: max response [8, 13]

CCCCC[C@H](O)/C=C\[C@@H]1[C@H](O)CC(=O)[C@@H]1CCCCCCC(=O)O
-11.1%: max response [8, 13]
inactive: outcome [1] | activity change, negative = inhibition [2] -1.09% | outcome [3] | Potency [4] > 20.6 µM | Potency [5] > 20.6 µM | Potency [6] | outcome [7] | activity change, negative = inhibition [8] -3.38% | Potency [10] | outcome [9] | activity, negative = inhibition ([11]; parasite line A) 8.32% | activity, negative = inhibition ([11]; parasite line B) 1.76% | Potency (AS120) | Potency (C2A) | Potency (CP237) | Potency (CP238) | Potency (CP252) | Potency (FAB9) | Potency (JCK) | Potency (PAD)
-5.83%: max response [8, 12]

O=C(O)CCCC[C@H]1SC[C@H]2NC(=O)N[C@@H]21
5.29%: max response [8, 12]
0.0876%: max response [8, 13]
active: Potency [6] 0.00126 µM
inactive: outcome [1] | activity change, negative = inhibition [2] 2.95% | outcome [3] | Potency [4] > 20.6 µM | Potency [5] > 20.6 µM | outcome [7] | activity change, negative = inhibition [8] -3.62% | Potency [10]

C[N+]1(C)CC[C@@H](OC(=O)[C@@](O)(c2ccccc2)C2CCCC2)C1
-10.3%: max response [8, 13]
active: activity change, negative = inhibition [2] -43.8%
inactive: outcome [1] | outcome [3] | outcome [7] | activity change, negative = inhibition [8] -2.8% | Potency [10]
-7.92%: max response [8, 12]

O[C@H](c1cc(C(F)(F)F)nc2c(C(F)(F)F)cccc12)[C@H]1CCCCN1
-23.7%: max response [8, 13]
-16.3%: max response [8, 12]
inactive: outcome [1] | activity change, negative = inhibition [2] 24.6% | outcome [3] | Potency [4] > 20.6 µM | Potency [5] > 20.6 µM | outcome [7] | activity change, negative = inhibition [8] -11.8% | Potency [10]

C[N+](C)(CCCOc1ccccc1)c1ccccc1
inactive: outcome [1] | activity change, negative = inhibition [2] -17.9% | outcome [3] | Potency [4] > 20.6 µM | Potency [5] > 20.6 µM | Potency [6] | outcome [7] | activity change, negative = inhibition [8] 3.08% | Potency [10]
0.349%: max response [8, 12]
5.95%: max response [8, 13]

NC[C@@H]1O[C@@H](O[C@H]2[C@H](O)[C@H](O[C@@H]3O[C@H](CO)[C@@H](O)[C@H](N)[C@@H]3O)[C@@H](N)C[C@H]2N)[C@H](N)C[C@@H]1O
inactive: outcome [1] | activity change, negative = inhibition [2] -7.92% | outcome [3] | Potency [6] | outcome [7] | activity change, negative = inhibition [8] -2.29% | outcome [9] | activity, negative = inhibition ([11]; parasite line A) 9.72% | activity, negative = inhibition ([11]; parasite line B) 18.7% | Potency (AS120) | Potency (C2A) | Potency (CP237) | Potency (CP238) | Potency (CP252) | Potency (FAB9) | Potency (HB3) | Potency (JCK) | Potency (PAD)
-6.77%: max response [8, 13]
-4.83%: max response [8, 12]
